Compounds with a hit are over-represented: about 1.9% of the library has one in this group of screens.
MEX-5 binding: MEX-5 zinc finger RNA-binding disruptors – biochemical, C. elegans, fluorescence polarization, MLPCN library, primary screen; MEX-5/FITC-TCR2 RNA binding; active compounds read low; activity score (negative = inhibition of binding), % at 10 µM; actives 0.38% (n = 300,000);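 active = inhibition past about -25% in most replicates, and total fluorescence under double the plate's negative control median, limit read from the data; inconclusive = replicates evenly split on the limit, or fluorescence at least double controls; inactive = too little inhibition in most replicates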;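 also: 0% = DMSO and -100% = 5 µM competing unlabeled TCR2 RNA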
BCLXL inh: inhibitors of human Bcl-xL, primary screen, biochemical, fluorescence polarization, HTS; inhibition, % at 10.9 µM; Bcl-2-like protein 1 (Homo sapiens), Q07817; AID 2129, 2009; GST-Bcl-xL / FITC-Bim BH3 peptide fluorescence polarization; actives 0.7% (n = 320,000);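 active = inhibition above the mean of all tested compounds plus 3 SD, cutoff set per campaign, cut at about 30% in these data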;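 also: 0% = DMSO wells and 100% = unlabeled Bim-BH3 peptide competitor; inhibitors lower millipolarization by displacing the labeled peptide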
LANA-H2B inh: blockers of LANA interaction with H2A/H2B – biochemical, FP readout, HTS, primary screen | cell-free LANA-H2A/H2B peptide, fluorescence polarization | AID 2629, 2010 | Protein LANA1 (Human herpesvirus 8 type P (isolate GK18)), Q9QR71 | inhibition, % (test concentration not listed) | actives 0.6% (n = 320,000); in the data active = inhibition mostly above about 10%, no sharp cut-off; inactive = mostly below about 6.7%
GLD-1 RNA inh: GLD-1/TGE RNA complex disruptors, primary screen, biochemical, fluorescence polarization; Female germline-specific tumor suppressor gld-1 (Caenorhabditis elegans), Q17339; purified GLD-1 + fluorescein TGE RNA; inhibition, % at 5.96 µM; actives 0.44% (n = 320,000); AID 2280, 2010;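 active = percent inhibition above a per-plate cutoff, the plate mean of test compounds plus 3 SD, cut at about 30% in these data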;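 also: 0% = DMSO wells with GLD-1 and probe and 100% = wells lacking GLD-1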
Target sequence (Q17339 whole entry, looked up): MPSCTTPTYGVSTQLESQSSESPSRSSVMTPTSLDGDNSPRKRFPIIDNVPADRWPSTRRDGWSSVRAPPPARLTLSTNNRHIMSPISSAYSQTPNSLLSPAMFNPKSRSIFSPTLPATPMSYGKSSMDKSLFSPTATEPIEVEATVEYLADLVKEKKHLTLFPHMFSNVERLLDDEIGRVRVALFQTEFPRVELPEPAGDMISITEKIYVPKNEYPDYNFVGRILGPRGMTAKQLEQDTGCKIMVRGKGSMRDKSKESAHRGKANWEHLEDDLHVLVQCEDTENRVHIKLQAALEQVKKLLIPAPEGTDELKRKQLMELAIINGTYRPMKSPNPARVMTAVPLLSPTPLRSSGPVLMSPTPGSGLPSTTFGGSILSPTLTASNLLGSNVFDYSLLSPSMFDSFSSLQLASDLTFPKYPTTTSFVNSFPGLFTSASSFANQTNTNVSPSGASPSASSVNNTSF
CR mimetic SO: reduction of superoxide in aged yeast, primary screen, HTS | AID 2690, 2010 | actives 0.18% (n = 330,000) | S. cerevisiae aged cells, superoxide DHE fluorescence; active compounds read low | superoxide response (% of plate mean), % at 10 µM;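 active = superoxide response under a set limit, about three screen SD below normal, cut at about 65% in these data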;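 also: yeast aged for seven days with compound at 30 °C before DHE staining; 100% = average MFI of all compound-treated wells on the plate with controls excluded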
MCL1-BIM inh: inhibitors of MCL1 binding to BIM-BH3, primary screen, biochemical, fluorescence polarization; Induced myeloid leukemia cell differentiation protein Mcl-1 (Homo sapiens), Q07820; GST-MCL1 / FITC-Bim-BH3 fluorescence polarization; inhibition, % at 10.9 µM; actives 0.68% (n = 320,000); AID 2057, 2009;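 active = inhibition above the mean inhibition of all tested compounds plus 3 SD, set per campaign, cut at about 40% in these data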;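 also: 0% = DMSO wells and 100% = unlabeled Bim-BH3 peptide control; higher means more loss of mP so more displacement of Bim peptide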
BCLXL inh confirm: Bcl-xL inhibitors blocking Bim BH3 binding, confirmation, counter-screen for MCL1 inhibitor project, biochemical, fluorescence polarization; shares compounds with MCL1-BIM inh; GST-Bcl-xL / FITC-Bim BH3 peptide FP binding; inhibition, % at 10.9 µM; actives 54% (n = 1,700); AID 2166, 2009;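 active = inhibition above a cutoff equal to the mean inhibition of all tested compounds plus 3 SD, cut at about 30% in these data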;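 also: 0% = DMSO wells and 100% = unlabeled Bim BH3 control peptide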
MCL1 BIM confirm: inhibitors of MCL1 binding to BIM-BH3, confirmation, biochemical, fluorescence polarization, triplicate; shares compounds with MCL1-BIM inh; GST-MCL1 / FITC-Bim-BH3 fluorescence polarization; inhibition, % at 10.9 µM; actives 61% (n = 1,700);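 active = inhibition above the average of all tested compounds plus 3 SD, cut at about 40% in these data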;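 also: 0% = DMSO wells and 100% = unlabeled Bim-BH3 control peptide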
Numbers without * were called inactive; i = inactive; ? = inconclusive; . = no result given.

SMILES	MEX-5 binding	BCLXL inh	LANA-H2B inh	GLD-1 RNA inh	CR mimetic SO	MCL1-BIM inh	BCLXL inh confirm	MCL1 BIM confirm
Nc1nnc(CC(=O)N/N=C/c2cc([N+](=O)[O-])cc(Br)c2O)s1	?	8	0	-1	121	44*	16	43*
Cc1ccc(S(=O)(=O)N2CCOCC2)cc1NC(=O)CN1C(=O)NC(C)(c2ccc(Cl)cc2Cl)C1=O (stereo unspecified)	.	.	0	-4	96	.	.	.
CCc1cc[n+](-c2nc3ccccc3nc2[N-]S(=O)(=O)c2ccc(Br)s2)cc1	?	83*	12	25	84	94*	71*	87*
CCNc1cc(O)ccc1C	.	138*	i	137*	107	164*	73*	85*
Cc1ccc(N2CCN(C(=O)c3ccccc3)CC2)c(C)c1	2	6	1	4	81	8	.	.
COc1cc(C2C3CN(C)CC=C3C(C#N)=C(N)C2(C#N)C#N)ccc1OC(C)C (stereo unspecified)	-30*	60*	5	12	115	66*	21	27
COc1ccc(C2c3c(oc4ccccc4c3=O)C(=O)N2CC2CCCO2)cc1 (stereo unspecified)	0	5	1	3	122	3	.	.
COc1ccc2c(c1)c(CC(=O)OCC(=O)O)c(C)n2C(=O)c1ccc(Cl)cc1	4	12	.	4	104	82*	4	8
Cc1cc(C=O)c2c(c1)C=CC1(Oc3ccccc3C(=O)N1C)O2 (stereo unspecified)	-2	58*	-2	109*	79	53*	11	15
c1ccc2c(c1)nc(N1CCCCCC1)c1ccccc12	2	-6	-2	3	109	-13	.	.
COc1cccc(=O)c2c(C)n(CC(=O)c3ccccc3)c(C)c12	3	24	-5	3	89	47*	13	16
O=C(CN1CCOCC1)NNC(=S)Nc1ccc(Cl)cc1	-2	-1	0	-7	101	55*	15	20
Cc1ccc(N2C(=O)[C@@H]3[C@H](C2=O)[C@H]2C=CC=NN2[C@@H]3C(=O)Nc2ccc(Cl)cc2)cc1	0	13	5	6	105	6	.	.
CC(C)(C)OC(=O)N1CC=C2C(C#N)=C(N)C(C#N)(C#N)[C@H](c3cccnc3)[C@H]2C1	-28*	53*	-2	37*	92	67*	45*	47*
Cc1cccn2c(=O)c3cc(C(=O)NCC4CCCO4)c(=N)n(Cc4cccnc4)c3nc12 (stereo unspecified)	.	24	-25	0	91	14	.	.
O=C1c2ccccc2C(=O)c2c(NCc3cccnc3)cccc21	1	14	-3	5	105	13	.	.
COc1ccc(NC(=O)Nc2ccc([N+](=O)[O-])cc2)cn1	-8	68*	8	46*	106	71*	38*	53*
Cc1cc(C)n(-c2nc3ccccc3nc2N2CCCC2)n1	.	0	2	7	77	2	.	.
CN(C)S(=O)(=O)c1cc(NC(=O)CN2CCCc3ccccc32)ccc1Cl	-1	-6	4	-105	113	-15	.	.
CCN(C(=O)COC(=O)C1CCN(S(=O)(=O)c2ccc(C)c(C)c2)CC1)C1CCCCC1	.	-4	-2	-2	80	-4	.	.
Cc1cc(C)c2nc(-c3ccccn3)cc(C(=O)Nc3ccc(S(=O)(=O)Nc4onc(C)c4C)cc3)c2c1	-2	17	1	6	96	41*	30*	79*
CCN(C[C@H]1N[C@@](C)(C(=O)OC)[C@H]2C(=O)N(Cc3ccccc3)C(=O)[C@@H]12)C(=O)Nc1ccc(C)cc1	.	.	i	-1	105	.	.	.
O=C(COC(=O)c1cc[n+]([O-])cc1)Nc1cccc(F)c1	.	.	2	-5	114	.	.	.
CC(=O)Nc1ccccc1-c1ccc(C)o1	1	1	-1	0	109	-7	.	.
COc1ccc(NC(=O)c2cccc(S(=O)(=O)N3CCc4ccccc43)c2)cn1	-7	61*	1	49*	113	60*	46*	58*
SMILES	MEX-5 binding	BCLXL inh	LANA-H2B inh	GLD-1 RNA inh	CR mimetic SO	MCL1-BIM inh	BCLXL inh confirm	MCL1 BIM confirm
O=C(COC(=O)c1cnccn1)Nc1c(Cl)cc(Cl)cc1Cl	.	2	.	0	105	-3	.	.
O=C(CN1C(=O)NC2(CCCc3ccccc32)C1=O)c1ccc(F)c(F)c1 (stereo unspecified)	.	.	1	1	88	.	.	.
CCNc1nc(-c2cc(C)n(Cc3ccco3)c2C)cs1	0	41*	3	14	107	46*	14	18
CNc1ccccc(-c2ccc3cc4c(cc3n2)OCO4)c1=O	-13	91*	2	14	95	114*	34*	33
CN1CCN(C2=C(Cl)C(=O)C(c3cnc(N4CCCCC4)s3)=C(Cl)C2=O)CC1	-71*	77*	0	27	104	93*	72*	92*
CCOC(=O)c1c[nH]c2nc(C)ccc2c1=O	-47*	78*	0	61*	101	85*	70*	89*
O=C(COc1cccnc1[N+](=O)[O-])Nc1c(Cl)cccc1Cl	.	.	1	3	101	.	.	.
COc1ccc(Cl)cc1N(CC(=O)N1CCC(C)CC1)S(C)(=O)=O	2	1	-2	-3	107	65*	11	17
CCCN(C(=O)c1ccccc1Cc1ccccc1)C1CCS(=O)(=O)C1 (stereo unspecified)	-1	5	2	1	85	4	.	.
Cc1cc(NC(=O)CSc2nnc(-c3ccccc3F)n2N)no1	.	.	4	-1	117	.	.	.
CN(C)c1ccc(/C=C/c2cc[n+]([O-])cc2)cc1	?	101*	-26	52*	94	109*	89*	100*
COc1ccc2sc(-c3ccc(N(C)C)cc3)c(C#Cc3cncn3C)c2c1	.	.	5	0	116	.	.	.
